# Results published in PubChem BioAssay AID2013 (Sanford-Burnham Center for Chemical Genomics, 2009).
# Screen size: about 290,000 compounds; about 370 (0.13%) were called active. Only a selection was taken, and actives are over-represented in it overall. Entries with a potency or affinity are not part of this list. A number with no mark means an inactive call.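 The calls were made as follows: active = spots per cell inhibited over 60%, with over 100 cells counted and total cytoplasm intensity under 500,000; inconclusive = wells with under 100 cells, flagged as likely toxic; inactive = the rest.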
# Target: G-protein coupled receptor 55 (Homo sapiens) (UniProt Q9Y2T6)
# Sequence (Q9Y2T6 whole entry, looked up): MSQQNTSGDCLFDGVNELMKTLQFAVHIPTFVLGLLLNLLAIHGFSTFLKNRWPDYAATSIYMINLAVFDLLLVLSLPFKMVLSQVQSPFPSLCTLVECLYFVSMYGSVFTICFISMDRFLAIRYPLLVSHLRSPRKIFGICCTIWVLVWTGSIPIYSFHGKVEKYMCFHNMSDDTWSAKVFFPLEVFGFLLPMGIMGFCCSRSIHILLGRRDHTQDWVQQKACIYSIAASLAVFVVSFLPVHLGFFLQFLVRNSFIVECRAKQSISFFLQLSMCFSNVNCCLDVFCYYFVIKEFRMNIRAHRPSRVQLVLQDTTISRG
# Test: GPR55 antagonists blocking LPI-driven arrestin recruitment, primary screen, imaging, U2OS, beta-arrestin-GFP, LPI agonist (AID 2013);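 also: U2OS cells stably carrying GPR55 and arrestin-GFP stimulated by 5 µM LPI near EC80; imaged beta-arrestin-GFP aggregate spots per cell after agonist stimulation; plate controls were LPI-stimulated DMSO wells for no effect and DMSO wells without LPI for full effect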
# Settings: U2OS GPR55 beta-arrestin-GFP translocation imaging, LPI antagonism; at 10 µM; hits give high values
row,Compound,inhibition
1,COc1ccccc1-c1c(-c2ccc(OCC(=O)NN)cc2O)n[nH]c1C(F)(F)F,4.3%
2,COc1cc(/C=C(\C#N)C(N)=O)ccc1OS(=O)(=O)c1ccc(C)cc1,28.6%
3,CC1CN(S(=O)(=O)c2ccccc2)CN1C(=O)N1CCOCC1 (stereo unspecified),15.3%
4,Cc1ccc(NC2(C(F)(F)F)N=C(c3ccccc3)NC2=O)nc1 (stereo unspecified),87% (active)
5,O=[N+]([O-])c1ccc(N/N=C\c2cccn2-c2ccccc2)nc1,89.6% (active)
6,Cc1ccc(C(=O)C(C)OC(=O)c2ccccc2[N+](=O)[O-])cc1 (stereo unspecified),9.5%
7,O=C(CN(c1ccc(Cl)cc1)S(=O)(=O)c1ccc(Cl)c([N+](=O)[O-])c1)NCCc1ccc(F)cc1,7.2%
8,COc1cc2ncc(C(=O)c3ccccc3)c(N3CCN(Cc4ccccc4)CC3)c2cc1OC,3.4%
9,C=CCOc1c(CNc2cccc(C(=O)O)c2)cccc1OC,4.5%
10,CC(C(=O)Nc1ccccc1)C(=O)Nc1ccccc1,-4.5%
11,N#C/C(=C\c1ccc(N2CCOCC2)o1)C(=O)N1CCOCC1,100% (active)
12,CN(C(=O)C1CCC1C(=O)O)c1nc(-c2ccc(Cl)s2)cs1 (stereo unspecified),11.8%
13,COc1ccc(C2c3ccc(O)cc3Oc3ncn(CCCO)c(=N)c32)cc1 (stereo unspecified),22%
14,O=C(c1ccc(Oc2ccc([N+](=O)[O-])cc2Cl)cc1)N1CCCC1,-12.4%
15,Cc1ccccc1CN(C)CC(=O)Nc1ccccc1Oc1ccccc1,52.5%
16,COC(=O)C1=C(C)N(Cc2ccc(OC)cc2)C(=O)/C1=C\c1ccco1,0.4%
17,O=C(NCc1ccccc1Cl)c1ccc2c(c1)SC1=NS(=O)(=O)CCN12,-9.3%
18,CCN1CCCC1CN(Cc1cc2cc(OC)ccc2[nH]c1=O)C(=O)NCc1ccccc1 (stereo unspecified),11.3%
19,COc1ccc(NC(=S)N(CCCN2CCOCC2)Cc2ccccn2)cc1,-18.2%
20,Cc1cccc(Nc2nc(NCc3ccco3)c3ccccc3n2)c1,-2.1%
21,Cc1nc(N2CCN(C(=O)c3cccs3)CC2)c2c3c(sc2n1)CCCC3,36.3%
22,Cc1ccc(CSCCNC(=O)c2ccc(N(C)S(=O)(=O)c3ccccc3)cc2)cc1,4.4%
23,c1ccc(-c2noc(CSc3nnc(Cc4cccs4)n3-c3ccccc3)n2)cc1,0.4%
24,CCN(CC(O)CON=C1c2ccccc2-c2ccccc21)S(=O)(=O)c1ccc(C)cc1 (stereo unspecified),89.1% (active)
25,COc1ccc(/C=C(\C#N)C(=O)OCC(=O)Nc2ccc(-c3nc4ccc(C)cc4s3)cc2)cc1,-6.4%
26,CCOc1ccccc1NC(=O)NCCc1c[nH]c2ccccc12,5.7%
